PME-1 inh: PME-1 (human) inhibition. recombinant PME-1, FP-Rh probe fluorescence polarization. Q9Y570. inhibition, % at 5.9 µM. 0.53% of 320,000 active. AID 2130;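 active = inhibition above the campaign mean of all compounds plus 3 SD, cut at about 26% in these data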;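 note: competitive labeling of PME-1 active site by serine hydrolase directed probe; inhibitors block probe labeling so polarization falls and inhibition rises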
Target sequence (Q9Y570 whole entry, looked up): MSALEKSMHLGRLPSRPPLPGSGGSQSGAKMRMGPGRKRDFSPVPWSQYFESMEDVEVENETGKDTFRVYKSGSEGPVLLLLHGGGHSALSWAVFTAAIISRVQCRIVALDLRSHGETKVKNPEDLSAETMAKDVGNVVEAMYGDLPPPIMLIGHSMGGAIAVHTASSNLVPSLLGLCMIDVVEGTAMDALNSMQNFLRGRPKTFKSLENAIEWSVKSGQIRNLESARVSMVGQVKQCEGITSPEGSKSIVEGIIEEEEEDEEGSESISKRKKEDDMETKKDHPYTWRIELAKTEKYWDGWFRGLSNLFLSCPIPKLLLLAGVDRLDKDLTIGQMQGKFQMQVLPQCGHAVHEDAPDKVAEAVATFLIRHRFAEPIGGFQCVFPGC
LYPLA1 counter: LYPLA1 (human) inhibition in PME1 counter-screen; O75608; recombinant LYPLA1, FP-Rh probe fluorescence polarization; inhibition, % at 5.9 µM; 0.16% of 320,000 active; AID 2174;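 active = inhibition above the mean of all tested compounds plus 3 SD, set per campaign, cut at about 14% in these data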;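 note: inhibitors block serine hydrolase probe labeling of LYPLA1 so polarization falls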
Target sequence (O75608 whole entry, looked up): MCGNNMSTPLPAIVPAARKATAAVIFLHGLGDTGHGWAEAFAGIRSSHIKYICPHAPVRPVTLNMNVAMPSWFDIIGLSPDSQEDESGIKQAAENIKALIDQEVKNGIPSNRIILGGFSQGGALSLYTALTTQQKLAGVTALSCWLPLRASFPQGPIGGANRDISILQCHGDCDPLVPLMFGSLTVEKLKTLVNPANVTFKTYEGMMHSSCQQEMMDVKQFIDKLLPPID
LYPLA2 counter: blocks human lysophospholipase 2, a PME1 counter-screen; recombinant LYPLA2, FP-Rh probe fluorescence polarization; inhibition, % at 5.9 µM; 0.38% of 320,000 active; AID 2177;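 active = inhibition above the screen-wide mean plus 3 SD, limit set per campaign, cut at about 26% in these data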
Fam108B counter: counter-screen for RBBP9 inhibitors: inhibitors of mouse Fam108B; recombinant Fam108B, FP-Rh probe fluorescence polarization; inhibition, % at 9.51 µM; 0.33% of 300,000 active;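 active = inhibition above the screen mean inhibition plus 3 SD, computed separately per campaign, cut at about 18% in these data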;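 note: inhibitors lower polarization as less probe binds the enzyme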
GSTO1 counter: blocks human GSTO1 in RBBP9 counter-screen; P78417; recombinant GSTO1, activity-based probe fluorescence polarization; inhibition, % at 5.96 µM; 1.1% of 300,000 active;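 active = inhibition above the campaign mean inhibition plus 3 SD, cut at about 35% in these data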
PAD4 inh: PAD4 (human) enzyme inhibition | Q9UM07 | recombinant PAD4, RCA probe fluorescence polarization | inhibition, % at 6.36 µM | 0.41% of 330,000 active;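 active = percent inhibition above a cutoff equal to the mean of all tested compounds plus 3 SD, cut at about 15% in these data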
GSTO1 inh conf: GSTO1 (human) inhibition, confirmation | shares compounds with GSTO1 counter | recombinant GSTO1, probe fluorescence polarization | inhibition, % at 5.96 µM | 54% of 2,400 active | AID 2176;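 active = inhibition above the primary screen's cutoff, its mean inhibition plus 3 SD, cut at about 35% in these data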;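 note: loss of polarization as inhibitors block binding of rhodamine sulfonate ester activity probe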
LYPLA1 conf: LYPLA1 (human) inhibition, confirmation counter-screen; shares compounds with LYPLA1 counter; 69% of 480 active; inhibition, % at 5.9 µM; recombinant LYPLA1, FP-Rh probe fluorescence polarization; AID 2233;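 active = mean inhibition across replicates above the hit cutoff set in the primary screen, cut at about 15% in these data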;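 note: loss of FP-Rh probe labeling of LYPLA1 seen as lower polarization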
LYPLA2 confirm: LYPLA2 (human) inhibition, confirmation counter-screen; inhibition, % at 5.9 µM; shares compounds with LYPLA2 counter; 72% of 1,100 active; recombinant LYPLA2, FP-Rh probe fluorescence polarization;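 active = mean inhibition across replicates above the hit cutoff set in the primary screen, cut at about 26% in these data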;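 note: blocked labeling of the enzyme by serine hydrolase FP-Rh probe lowers polarization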
PAD4 confirm: confirmation of human PAD4 inhibitors; 28% of 1,200 active; recombinant PAD4, RCA probe fluorescence polarization; AID 488796; inhibition, % at 6.36 µM; shares compounds with PAD4 inh;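 active = mean inhibition across replicates above the hit cutoff set by the earlier primary screen, cut at about 15% in these data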;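 note: inhibitors block active-site labeling by the probe so polarization falls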
Of the large screens only hits and unclear results are named; the others gave an inactive call (follow-up assays come after a bar, where shown). Hits are enriched below; roughly 1.8% of the tested compounds scored in any of these assays.

Cc1ccc(-c2csc3nc4cc(C(=O)NC5CCC(O)CC5)ccc4c(=O)n23)cc1 (stereo unspecified)	GSTO1 counter 38.9 | GSTO1 inh conf inactive
CCC(NC(=O)Nc1ccc(O)cc1)(C(F)(F)F)C(F)(F)F	GSTO1 counter 57, PAD4 inh 46 | GSTO1 inh conf inactive | PAD4 confirm inactive
COc1ccc(NC(=O)CSc2nnc(-c3ccco3)c(-c3ccco3)n2)cc1OC	none
CC(C)(C)C1CCC(C(=O)Nc2ccccc2N2CCOCC2)CC1 (stereo unspecified)	none (no result: Fam108B counter, GSTO1 counter)
Cc1ccccc1NC(=O)CSc1nnc(C)c2ccccc12	none
O=C(COC(=O)c1ccc([N+](=O)[O-])s1)Nc1ccccc1	GSTO1 counter 65, PAD4 inh 33 | GSTO1 inh conf inactive | PAD4 confirm inactive
COC(=O)CCC(=O)OC1(C)C(=O)C=C2C=C(C3CC3)N(C3CC3)C=C2C1=O (stereo unspecified)	GSTO1 counter 52, PAD4 inh 25 | GSTO1 inh conf inactive | PAD4 confirm inactive
CCCCn1c(N)c(N(CC)C(=O)C2CCN(C(=O)c3ccccc3C)CC2)c(=O)[nH]c1=O	none (no result: Fam108B counter, GSTO1 counter)
CCOc1ncccc1C(=O)OCC(=O)Nc1cc(S(=O)(=O)N2CCOCC2)ccc1C	none
CN(C)c1ccc(N=Cc2cccn2C)cc1	GSTO1 counter 83, PAD4 inh 25 | GSTO1 inh conf inactive | PAD4 confirm inactive
CC1(C)C=C2C(=NN(c3ccccc3)C(N)=C2C#N)CO1	GSTO1 counter 74, PAD4 inh 22 | GSTO1 inh conf 88 | PAD4 confirm 56
CC1=C(C#N)C2(O)C(=O)c3ccccc3C2(O)N1 (stereo unspecified)	none
O=c1cc(-c2ccccc2)[nH][nH]1	GSTO1 counter 38, PAD4 inh 35 | GSTO1 inh conf inactive | PAD4 confirm inactive
COc1ccc(/C=C2/CCc3ccccc3C2=O)cc1OC	none
O=C1Nc2ccccc2C(=O)N2C[C@@H](O)C[C@H]12	none
O=C(O)/C=C\C(=O)Nc1ccc(N2CCN(c3ccc(F)cc3)CC2)cc1	GSTO1 counter 58, PAD4 inh 24 | GSTO1 inh conf inactive | PAD4 confirm inactive
COc1ccc(-c2cc(=O)[nH][nH]2)cc1OC	GSTO1 counter 66, PAD4 inh 65 | GSTO1 inh conf inactive | PAD4 confirm inactive
CCCCC(=Nc1ccc(N)cc1)C1=C(O)C(C(=O)OC)C(C)(C)CC1=O (stereo unspecified)	PME-1 inh 41, LYPLA1 counter 23, LYPLA2 counter 28, GSTO1 counter 86, PAD4 inh 75 | GSTO1 inh conf inactive | LYPLA1 conf inactive | LYPLA2 confirm inactive | PAD4 confirm inactive
COc1cccc(Nc2nc(-c3ccccc3O)nc3ccccc23)c1	none
Cn1ccsc1=NC(=O)c1ccc(S(=O)(=O)C(F)F)cc1	none
CC(=O)N1CCn2c3c(c(=O)c4cc(C)ccc42)CCC31 (stereo unspecified)	GSTO1 counter 73, PAD4 inh 46 | GSTO1 inh conf 57 | PAD4 confirm inactive
O=C(NCCCn1ccnc1)c1ccc(NS(=O)(=O)c2cccc([N+](=O)[O-])c2)cc1	none
O=C(CC1Nc2cccc3cccc(c23)NC1=O)Nc1ccccc1 (stereo unspecified)	GSTO1 counter 38, PAD4 inh 25 | GSTO1 inh conf inactive | PAD4 confirm inactive
CC1(C)Nc2ccc(O)cc2-c2c1ssc2=S	GSTO1 counter 63, PAD4 inh 41 | GSTO1 inh conf inactive | PAD4 confirm 18
CC(NC(=O)Nc1ccc(O)cc1)(C(F)(F)F)C(F)(F)F	GSTO1 counter 44, PAD4 inh 64 | GSTO1 inh conf inactive | PAD4 confirm inactive
CCC(=Nc1ccc(N)cc1)C1=C(O)C(C(=O)OC)C(C)(C)CC1=O (stereo unspecified)	PME-1 inh 26, LYPLA1 counter 21, GSTO1 counter 85, PAD4 inh 73 | GSTO1 inh conf inactive | LYPLA1 conf inactive | PAD4 confirm inactive
Cc1ccc(S(=O)(=O)N(C)C)cc1NC(=O)C(C)N(C)CCOc1ccc(Cl)cc1 (stereo unspecified)	none
CC(=O)N(Cc1ccc(F)cc1)C1=C(NCCc2ccccc2)C(=O)c2ccccc2C1=O	GSTO1 counter 44.3 | GSTO1 inh conf 45.8
CCOc1ccc(S(=O)(=O)Nc2cc(Sc3ncn[nH]3)c3oc(=O)sc3c2)cc1	GSTO1 counter 47, PAD4 inh 18 | GSTO1 inh conf inactive | PAD4 confirm inactive
Cc1ccc(NC(=O)Nc2cccs2)cc1	none
CC(C)(C)Cc1nnc(NC(=O)CSc2ccccc2)s1	none
C(=N\Nc1nc2ccccc2s1)/c1cccs1	none
COC(=O)c1ccc(COc2ncnc3ccccc23)o1	none
CN1CCc2cc3c(c4c2[C@H]1[C@H](O)c1ccccc1-4)OCO3	GSTO1 counter 69, PAD4 inh 37 | GSTO1 inh conf inactive | PAD4 confirm 34
O=C1C(Nc2ccccc2)=C(N2CCCCC2)C(=O)c2ccccc21	GSTO1 counter 62, PAD4 inh 15 | GSTO1 inh conf 56 | PAD4 confirm inactive
COc1ccc(OC)c(N)c1	GSTO1 counter 46, PAD4 inh 38 | GSTO1 inh conf inactive | PAD4 confirm inactive
O=C1NN(c2cccc(Br)c2)C(=O)/C1=C\c1ccc(O)cc1	none
Cc1ccc(S(=O)(=O)Nc2cc(Cl)c(O)c3ncccc23)cc1	GSTO1 counter 61, PAD4 inh 36 | GSTO1 inh conf inactive | PAD4 confirm inactive
CC1=NN(Cc2ccccc2)C(=O)C1	GSTO1 counter 57, PAD4 inh 71 | GSTO1 inh conf inactive | PAD4 confirm inactive
Cc1cc(C)c(NC(=O)CN2C(=O)NC3(CCc4ccccc43)C2=O)c(Cl)c1 (stereo unspecified)	none (no result: PME-1 inh, LYPLA1 counter, LYPLA2 counter, Fam108B counter, GSTO1 counter)
CC(=O)Nc1nc(-c2ccc(Cl)cc2)nc(C)c1C(C)=O	GSTO1 counter 44 | GSTO1 inh conf inactive
COc1ccccc1NC1=C(N2CCCCC2)C(=O)c2ccccc2C1=O	GSTO1 counter 73, PAD4 inh 38 | GSTO1 inh conf 54 | PAD4 confirm inactive
Cc1nn(-c2ccccc2)c2[nH]c(=O)c(CNc3ccc(N4CCOCC4)cc3)cc12	GSTO1 counter 39, PAD4 inh 20 | GSTO1 inh conf inactive | PAD4 confirm inactive
CC1CCN(S(=O)(=O)c2cccc(C(=O)NC3CCCCC3)c2)CC1	none
